In the library only some 3.3% were active in any assay of this set; here they are far more common.
PERK inh: inhibitors of human PERK kinase; actives 0.17% (n = 220,000); Q9NZJ5; inhibition, % at 5.6 µM; CHO PERK-DD fusion, SEAP luminescence translation reporter; AID 1416;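 active = inhibition above the mean inhibition of all tested compounds plus 3 SD, set separately per screening campaign, cut at about 2.9% in these data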;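 also: PERK kinase domain activated by AP20187 dimerizer at 100 nM; 0% = DMSO with dimerizer and 100% = rapamycin at 8.4 µM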
Arbovirus inh: blocks arbovirus infection; arbovirus infection cell-based antiviral screen; inhibition, % at 10 µM; actives 0.37% (n = 200,000); AID 1251; in the data active = inhibition above about 30%
ROMK primary: modulators of human ROMK potassium channel. P48048. Tet-inducible ROMK, thallium flux fluorescence; actives lie on both sides. B-score at 10 µM. actives 2% (n = 130,000);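 active = signal ratio slope over the read window, or its plate-corrected B-score, at least 3 SD from the plate mean, either direction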;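 also: B-score of the F/F0 ratio slope over 7 to 12 s after thallium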
Target sequence (P48048 whole entry, looked up): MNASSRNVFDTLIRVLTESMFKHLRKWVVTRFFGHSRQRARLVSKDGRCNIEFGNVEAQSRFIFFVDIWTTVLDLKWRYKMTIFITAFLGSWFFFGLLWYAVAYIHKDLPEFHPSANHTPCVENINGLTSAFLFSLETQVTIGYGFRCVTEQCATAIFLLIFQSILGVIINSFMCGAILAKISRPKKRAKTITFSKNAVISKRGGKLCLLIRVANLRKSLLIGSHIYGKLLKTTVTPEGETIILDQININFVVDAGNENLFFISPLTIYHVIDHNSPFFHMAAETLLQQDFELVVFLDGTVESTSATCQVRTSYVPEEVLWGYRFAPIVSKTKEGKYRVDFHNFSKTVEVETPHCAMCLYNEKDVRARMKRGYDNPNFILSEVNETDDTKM
WT yeast gro inh: growth inhibition of WT yeast, mitochondrial fusion screen | inhibition, % at 10 µM | AID 1362 | mitochondrial fusion phenotypic screen, WT strain | actives 2.1% (n = 190,000); in the data active = inhibition above about 58%; tested in S. cerevisiae
ROMK retest: confirmation of human ROMK potassium channel modulators; shares compounds with ROMK primary; ROMK thallium flux, fluorescence ratio; stronger effect = lower value; normalized thallium flux (F/F0 slope) at 10 µM; actives 54% (n = 3,000);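 active = Flux at 10 µM at least 3 SD below or above vehicle control mean in one or both replicates; inconclusive = no clear call, values can overlap the other calls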
An asterisk follows results filed as active.

COc1ccc(OC)c(C2NC(=S)NC3=C2N2CCC3CC2)c1 (stereo not drawn) was read as PERK inh 1, Arbovirus inh 7, ROMK primary 3*, WT yeast gro inh 3 and ROMK retest 0.074.
`CC(=O)N1CCN(c2ccccc2NC(=O)COc2ccc(Br)cc2)CC1` gave PERK inh 0, Arbovirus inh 0 and WT yeast gro inh -15.
For COc1ccc(S(=O)(=O)N2CCCCC2)cc1C(C)C the results were PERK inh 0, Arbovirus inh 8, WT yeast gro inh 13 and ROMK retest 0.053*.
`CCCCN(C)S(=O)(=O)c1ccc(C(=O)Nc2nnc(-c3ccco3)o2)cc1` gave PERK inh 1, Arbovirus inh -25, ROMK primary 3.2*, WT yeast gro inh 11 and ROMK retest 0.091.
O=C1C2C(C(=O)N1Cc1cccnc1)C1C=CC2C12CC2 (stereo not drawn) was read as PERK inh 1, Arbovirus inh 1 and WT yeast gro inh 9.
Screening O=C(CSc1n[nH]c(-c2ccc(Cl)cc2Cl)n1)Nc1ccccn1 returned PERK inh 2, Arbovirus inh 26, ROMK primary 0.064 and WT yeast gro inh -20.
For Cn1cccc1/C=N/NC(=O)C12CC3CC(CC(C3)C1)C2 the results were PERK inh 1, Arbovirus inh 5 and WT yeast gro inh -11.
Screening Cc1[nH]c2ccccc2c1/C=N/NC(=O)CNC(=O)c1ccc2c(c1)OCCO2 returned PERK inh 1 and ROMK primary -1.9.
Screening COCCCn1c(N)c(-c2nc3ccccc3n2C)c2nc3ccccc3nc21 returned PERK inh -2, Arbovirus inh 44*, ROMK primary -4.3*, WT yeast gro inh 19 and ROMK retest 0.045*.
Screening O=C(O)CCCN1C(=O)/C(=C/c2cn(-c3ccccc3)nc2-c2cccs2)SC1=S returned PERK inh 0, Arbovirus inh 0, ROMK primary -3.4*, WT yeast gro inh 7 and ROMK retest inconclusive.
For CC1(C)CNC(=O)c2sc(NC(=O)c3ccccc3Cl)nc2C1 the results were PERK inh 0, Arbovirus inh -7, ROMK primary -0.32, WT yeast gro inh -7 and ROMK retest 0.076.
Screening O=C1NN(c2ccccc2)C(=O)/C1=C/c1ccc(Sc2cccc3ccccc23)o1 returned PERK inh 0, Arbovirus inh -42, ROMK primary -3.9*, WT yeast gro inh -3 and ROMK retest 0.067*.
Screening COc1cccc(N2CCN(c3ncnc4c3[nH]c3ccc(F)cc34)CC2C)c1 (stereo not drawn) returned PERK inh -1, Arbovirus inh -47, ROMK primary -3*, WT yeast gro inh 79* and ROMK retest 0.057*.
C/C(=N\Nc1nc2ccccc2[nH]1)c1ccc2c(c1)OCCO2 was read as PERK inh 0, Arbovirus inh -15, ROMK primary -0.81 and WT yeast gro inh 15.
Screening O=C(Nc1ccc(N2CCN(C(=O)c3ccccc3F)CC2)cc1)c1ncn[nH]1 returned PERK inh 0, Arbovirus inh -7, ROMK primary -0.026 and WT yeast gro inh -13.
Screening O=C1CCC/C(=N\NC(=O)c2ccc(COc3ccccc3-c3ccccc3)cc2)C1 returned PERK inh -1, Arbovirus inh 8, ROMK primary -5.5*, WT yeast gro inh -9 and ROMK retest 0.078.
`Cc1ccc(N=Cc2cc(Br)cc(Cl)c2O)cc1` gave PERK inh 3, Arbovirus inh 4, ROMK primary 3.4*, WT yeast gro inh 10 and ROMK retest 0.1*.
CC1=CSC2=NC(=O)/C(=C\c3cccn3-c3ccccc3)C(=N)N12 was read as PERK inh -1, Arbovirus inh -3, ROMK primary -0.047 and WT yeast gro inh 5.
Screening Cc1c(Cl)c([N+](=O)[O-])nn1Cc1ccc(C(=O)NN)o1 returned PERK inh -3 and ROMK primary -0.18.
For COc1ccc(C2=CC(=O)OC3(CCCCC3)O2)cc1 the results were PERK inh 0, Arbovirus inh -8, ROMK primary -2.4*, WT yeast gro inh 9 and ROMK retest 0.062*.
Screening N#C/C(=N\Nc1ccc(S(=O)(=O)N2CCOCC2)cc1)C(N)=S returned PERK inh 1.
Screening CC1=NN(c2ccc(Cl)c(C(=O)O)c2)C(=O)/C1=C\c1ccc(-c2ccc(C(=O)O)cc2)o1 returned PERK inh 1, Arbovirus inh 2, ROMK primary 1.4 and WT yeast gro inh -6.
For CCCCNC(=S)N(C)/N=C/c1sc(N2CCCCC2)nc1-c1cccs1 the results were PERK inh -1, Arbovirus inh 13 and WT yeast gro inh 15.
Screening O=c1nc(/C=C/c2cc([N+](=O)[O-])ccc2Cl)cc(C(F)(F)F)[nH]1 returned PERK inh 1, Arbovirus inh -41, ROMK primary -6*, WT yeast gro inh -6 and ROMK retest 0.04*.

High-throughput results: PubChem, several laboratories
